# Hits are enriched below; roughly 2.8% of the tested compounds scored in any of these assays.
# KLK7 zymogen act = activators of human kallikrein-7 zymogen | P49862 | purified proKLK7, EDANS-DABCYL substrate fluorescence; 100% is mature enzyme control, 0% vehicle | activation, % at 7 µM | 370,000 compounds, 0.9% hits;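 active means activation above the mean of all tested compounds plus 3 SD, computed per campaign excluding outliers beyond control limits, cut at about 13% in these data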
# Target sequence (P49862 whole entry, looked up): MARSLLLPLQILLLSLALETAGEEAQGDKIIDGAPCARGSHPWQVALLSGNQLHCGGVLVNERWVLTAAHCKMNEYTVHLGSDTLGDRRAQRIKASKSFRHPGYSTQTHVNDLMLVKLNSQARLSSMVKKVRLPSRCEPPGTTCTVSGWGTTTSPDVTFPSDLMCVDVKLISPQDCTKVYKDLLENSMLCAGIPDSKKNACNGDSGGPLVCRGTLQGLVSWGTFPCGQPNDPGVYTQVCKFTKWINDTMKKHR
# MsrA inh = inhibits bovine methionine sulfoxide reductase A; purified bovine MsrA, absorbance read-out; inhibition, % at 15.5 µM; 360,000 compounds, 0.75% hits; AID 651718; in the data active means inhibition above about 4.5%
# SMARCA2 act = increases SMARCA2 function in MMTV reporter cells; AID 652017; activation, % at 9.1 µM; MG213 cells, MMTV-luciferase reporter, dexamethasone, overnight; 370,000 compounds, 1% hits; in the data active means activation above about 7.8%
# bovine MsrA act = activators of bovine methionine sulfoxide reductase A; activation, % at 10.6 µM; purified bovine MsrA, absorbance read-out; 360,000 compounds, 0.3% hits; in the data active means activation above about 7.5%
# SMARCA2 act conf = SMARCA2 activation, confirmation screen. 3,500 compounds, 30% hits. AID 652260. activation, % at 9.1 µM. shares compounds with SMARCA2 act. MG213 cells, MMTV-luciferase with dexamethasone, luminescence, overnight; MG213 cells expressing E1A, Rb sequestered; DMSO wells 0%, reference activator 100%;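 active means activation above its plate's cutoff, the mean activation of tested wells plus 3 SD, cut at about 7.9% in these data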
# VP16 Luc act = GAL4-VP16 reporter activation counter-screen; shares compounds with SMARCA2 act; HEK293 GAL4-VP16 pG5luc reporter, luciferase luminescence; scaled: DMSO wells 0%, SAHA wells 100%; activation, % at 9.1 µM; 3,500 compounds, 41% hits;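 active means activation above the solvent-only control well mean plus 3 SD, averaged across control plates, cut at about 5.2% in these data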
# KLK7 act conf = confirmation of human kallikrein-7 zymogen activators | AID 686949 | shares compounds with KLK7 zymogen act | 3,200 compounds, 68% hits | purified proKLK7, EDANS-DABCYL substrate fluorescence; scaled: vehicle 0, mature enzyme 100 | activation, % at 7 µM;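 active means activation, as change over the incubation, above the mean of all tested compounds plus 3 SD, cut at about 13% in these data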
# EDANS-DABCYL int = optically interferes with EDANS-DABCYL signal, flagging KLK7 hits. shares compounds with KLK7 zymogen act. EDANS-DABCYL substrate fluorescence interference, no enzyme, 4 h; solvent 0%, active enzyme control 100%. activation, % at 7 µM. 3,200 compounds, 80% hits. AID 686952;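 active means activation above the all-compound mean plus 3 SD, ignoring values outside control-based bounds, cut at about 4.8% in these data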;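 further: value is the 4 h activation minus the activation read at time zero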
# Numbers stand for hits; . = inactive; / = no result shown.
SMILES,KLK7 zymogen act,MsrA inh,SMARCA2 act,bovine MsrA act,KLK7 act conf,EDANS-DABCYL int,others
COc1cc2c3cc1Oc1cc(ccc1O)C[C@@H]1c4c(cc(OC)c(O)c4Oc4ccc(cc4)C[C@H]3N(C)CC2)CCN1C,.,.,10,.,/,/,SMARCA2 act conf=16;VP16 Luc act=.
CCN1CCN(Cc2nc3ccc([N+](=O)[O-])cc3c(=O)n2-c2ccccc2F)CC1,.,.,.,.,/,/,
COc1ccccc1N,.,.,.,/,/,/,
COc1ccc2c(c1)c(C(=O)C(C)N1CCCCC1)c(C)n2C (stereo unspecified),.,.,.,.,/,/,
COc1ccc(-n2c(/C=C3\C(=O)Nc4ccccc43)nc3ccccc3c2=O)cc1,.,.,.,.,/,/,
CN(C)[C@@H]1C(=O)C(C(N)=O)=C(O)[C@@]2(O)C(=O)C3=C(O)c4c(O)ccc(Cl)c4[C@@](C)(O)C3C[C@@H]12 (stereo partly specified),25,.,.,.,17,17,
CN(C)C1C(=O)C(C(N)=O)=C(O)C2(O)C(=O)C3=C(O)c4c(O)cccc4C(C)(O)C3CC12 (stereo unspecified),/,/,/,.,/,/,
Cc1ccc2c(c1)NP(=S)(Oc1ccccc1)N2 (stereo unspecified),.,.,10,.,/,/,SMARCA2 act conf=.;VP16 Luc act=.
CCCCOC(=O)COc1cc(C)cc2oc(=O)c3c(c12)CCC3,.,.,.,.,/,/,
Cc1cccc(N2CCc3c2nc2ccccc2c3N)c1,22,.,.,.,.,.,
Nc1ccccc1C(=O)OCC(=O)N1CCc2ccccc21,.,.,8.7,.,/,/,SMARCA2 act conf=.;VP16 Luc act=7.5
C[C@@H]1CNCCN1c1ccc(N2CC[C@@H](O)C2)c(C#N)c1,.,.,.,/,/,/,
Cc1nccc2c1[nH]c1ccccc12,36,.,.,.,32,36,
Cc1cccc(N2C(=O)NC(=O)/C(=C/c3cc4c(cc3[N+](=O)[O-])OCO4)C2=O)c1,16,.,.,.,76,76,
CC(C)(C)n1nnnc1C1CN=C(c2ccccc2)c2ccccc2N1 (stereo unspecified),.,/,.,/,/,/,
CC(C)NC(C)C(=O)c1ccc2ccccc2c1 (stereo unspecified),27,.,.,.,.,8.3,
c1ccc2oc(-c3ccc4c(c3)CNCc3cnnn3-4)cc2c1,22,.,.,.,19,19,
Cc1ccnc(-n2c(C)nc3ccccc3c2=O)c1,.,.,.,.,/,/,
CCCCn1c(N)c(C(=O)NCCN2CCOCC2)c2nc3ccccc3nc21,.,.,.,.,/,/,
COc1ccc(N2C(=O)CC(N3CC=C(c4ccccc4)CC3)C2=O)cc1 (stereo unspecified),.,.,11,.,/,/,SMARCA2 act conf=.;VP16 Luc act=.
Cc1c2ccncc2c(C)c2c1[nH]c1ccccc12,/,/,/,.,/,/,
Nc1ccc2ccc3cccc[n+]3c2c1,95,.,.,.,73,66,
C=CCOC(=O)c1ccccc1N,.,.,.,.,/,/,
O=C(O)c1cc(S(=O)(=O)N2CC3CC(C2)c2cccc(=O)n2C3)ccc1F (stereo unspecified),.,.,.,/,/,/,
CCc1nccc2c1[nH]c1ccccc12,46,.,.,.,47,46,
SMILES,KLK7 zymogen act,MsrA inh,SMARCA2 act,bovine MsrA act,KLK7 act conf,EDANS-DABCYL int,others
CCOC(=O)C1=C(C(=O)OCC)C2(c3ccccc3)c3ccccc3C1(C)N2C (stereo unspecified),.,.,.,/,/,/,
O=C(c1ccc2c3c(cccc13)CC2)C1CCCN(CC2CC2)C1 (stereo unspecified),43,.,.,.,.,.,
Cc1ccc(OC(=O)N(C)C[C@@H]2OCc3ccccc3-c3c(n(C)c4ccccc34)C(=O)N([C@H](C)CO)C[C@H]2C)cc1,.,.,.,/,/,/,
O=c1ccc2cc(O[C@@H]3O[C@@H](CO)[C@H](O)[C@@H](O)[C@@H]3O)c(O)cc2o1,65,.,.,.,77,84,
c1ccc(CCN2CCC3CCNC3C2)cc1 (stereo unspecified),.,.,.,/,/,/,
COC(=O)[C@H]1C[C@@]2(C)c3ccccc3N[C@H]2N1,.,/,.,/,/,/,
N#Cc1ccc2nc(-c3ccc(CN4CCC(n5nnc6ccccc65)CC4)cc3)c(-c3ccccc3)nc2c1,.,.,.,/,/,/,
CCOC(=O)CC[C@@H]1CC[C@]2(CCCN(Cc3ccncc3)C2)O1,.,/,.,/,/,/,
COc1ccc2c(c1)/C(=C/c1cnc[nH]1)C(=O)N2,.,.,17,.,/,/,SMARCA2 act conf=11;VP16 Luc act=.
N#C[C@H](O[C@@H]1O[C@H](CO[C@@H]2O[C@H](CO)[C@@H](O)[C@H](O)[C@H]2O)[C@@H](O)[C@H](O)[C@H]1O)c1ccccc1,.,.,.,.,/,/,
CC1C2Cc3ccc(O)cc3C1(C)CCN2CC1CC1 (stereo unspecified),.,.,.,/,/,/,
c1ccc2c(c1)[nH]c1cnccc12,46,.,.,.,18,21,
Cc1cc(N2CCNC[C@@H]2C)ccc1N1CCN[C@@H](C)C1,.,.,.,/,/,/,
O=C1NC(=O)C(=Cc2ccccc2[N+](=O)[O-])C(=O)N1,.,.,.,.,/,/,
CN(C(=O)Oc1cccc2ccccc12)C1C=CCC1 (stereo unspecified),.,.,9.9,.,/,/,SMARCA2 act conf=.;VP16 Luc act=.
CN(C)C(=S)SSC(=S)N(C)C,.,.,15,.,/,/,SMARCA2 act conf=.;VP16 Luc act=16
O=C(c1ccc2c3c(cccc13)CC2)C1CCCN(Cc2ncc[nH]2)C1 (stereo unspecified),.,.,.,.,/,/,
COCCNC(=O)c1c(N)n(Cc2ccco2)c2nc3ccccc3nc12,27,.,.,.,.,.,
COc1cccc(-n2c(CN3CCOCC3)nc3ccc([N+](=O)[O-])cc3c2=O)c1,.,.,11,.,/,/,SMARCA2 act conf=.;VP16 Luc act=.
CCOC(=O)c1c(N)n(CCN2CCCCC2)c2nc3ccccc3nc12,154,.,.,.,29,17,
COCCCn1c(N)c(C(=O)OC(C)COC)c2nc3ccccc3nc21 (stereo unspecified),52,.,.,.,75,71,
C=CCOC(=O)COc1cc(C)cc2oc(=O)c3c(c12)CCC3,41,.,.,.,44,44,
O=C1NC(=O)C(=Cc2cc3c(cc2[N+](=O)[O-])OCO3)C(=O)N1,15,.,.,.,.,7.9,
CCC1CCCCN1CC(=O)c1ccc(OC(F)F)cc1 (stereo unspecified),.,.,14,.,/,/,SMARCA2 act conf=.;VP16 Luc act=.
CC(C(=O)c1ccc2ccccc2c1)N1CCCCC1 (stereo unspecified),32,.,.,.,.,.,
CC(c1ccccc1)n1cc(C(=O)NC2CCCC2)nn1 (stereo unspecified),.,/,.,/,/,/,

# Bioassay records from PubChem BioAssay.
